The supplement of paper PMC11732987, “Enantioselective OTUD7B fragment discovery through chemoproteomics screening and high-throughput optimisation” (Communications Chemistry, 2025)
Unmarked numbers belong to inactive results.

Assays:
Assay in all cases: log2 ratio of Biotin-Ahx-Ub-VS probe labelling (fragment/DMSO); higher = less target engagement (more negative = stronger competition), active = hit call of the paper (q ≤ 0.05, log2 ratio ≤ -1)
Conditions in all cases: compound concentration: 200 uM; treatment time: 3 h
USP42 = target: T1, USP42 (UniProt Q9H9J4)
T1 sequence (whole entry): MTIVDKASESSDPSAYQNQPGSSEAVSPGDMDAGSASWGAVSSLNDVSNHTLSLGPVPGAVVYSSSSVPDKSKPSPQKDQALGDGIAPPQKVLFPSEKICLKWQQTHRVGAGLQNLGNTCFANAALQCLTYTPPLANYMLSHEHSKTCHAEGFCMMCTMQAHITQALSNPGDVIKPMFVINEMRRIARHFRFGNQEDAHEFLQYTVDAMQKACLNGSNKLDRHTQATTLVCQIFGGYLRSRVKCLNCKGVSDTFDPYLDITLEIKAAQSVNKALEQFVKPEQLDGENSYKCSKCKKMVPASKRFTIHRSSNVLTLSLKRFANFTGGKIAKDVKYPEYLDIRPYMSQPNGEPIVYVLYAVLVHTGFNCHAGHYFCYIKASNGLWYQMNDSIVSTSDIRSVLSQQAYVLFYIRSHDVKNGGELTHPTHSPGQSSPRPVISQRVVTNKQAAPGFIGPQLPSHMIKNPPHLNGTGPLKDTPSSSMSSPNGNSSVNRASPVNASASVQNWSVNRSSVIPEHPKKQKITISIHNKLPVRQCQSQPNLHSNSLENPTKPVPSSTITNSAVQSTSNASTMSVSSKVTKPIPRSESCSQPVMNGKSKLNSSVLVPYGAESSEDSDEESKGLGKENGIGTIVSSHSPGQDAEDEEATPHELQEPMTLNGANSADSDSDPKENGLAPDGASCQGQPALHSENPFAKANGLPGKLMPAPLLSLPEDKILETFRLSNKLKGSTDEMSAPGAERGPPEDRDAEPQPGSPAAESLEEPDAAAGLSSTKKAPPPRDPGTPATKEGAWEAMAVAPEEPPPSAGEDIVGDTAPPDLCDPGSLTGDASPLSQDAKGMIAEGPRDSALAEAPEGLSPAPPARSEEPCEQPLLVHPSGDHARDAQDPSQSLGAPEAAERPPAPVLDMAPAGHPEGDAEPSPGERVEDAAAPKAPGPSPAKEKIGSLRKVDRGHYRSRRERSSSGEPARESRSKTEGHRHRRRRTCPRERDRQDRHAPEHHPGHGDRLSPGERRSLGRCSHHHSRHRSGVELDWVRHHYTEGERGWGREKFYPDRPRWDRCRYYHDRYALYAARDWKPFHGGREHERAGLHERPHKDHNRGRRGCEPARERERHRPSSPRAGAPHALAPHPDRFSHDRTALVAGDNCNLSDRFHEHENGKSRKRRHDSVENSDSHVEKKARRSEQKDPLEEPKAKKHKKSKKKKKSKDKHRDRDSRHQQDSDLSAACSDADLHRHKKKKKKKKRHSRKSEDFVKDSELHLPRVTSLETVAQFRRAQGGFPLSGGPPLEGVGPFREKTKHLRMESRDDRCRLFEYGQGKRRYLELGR
Outline: (§1)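 Global-median-normalised Spectronaut label-free quantities were compared by unpaired t-test, and values are average log2 ratios of fragment over vehicle. Only proteins with ≥2 unique peptides were used. HEK293T lysate (495 µg per sample) was treated in triplicate with fragment at 200 µM or vehicle for 3 h and then with Biotin-Ahx-Ub-VS at 0.5 µM final for 1 h. Labelled DUBs were then NeutrAvidin-enriched, digested with LysC and trypsin, and run by diaPASEF LC-MS/MS.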

USP46 = USP46 (UniProt P62068)
Outline: as §1

USP47 = target: T2, USP47 (UniProt Q96K76)
T2 sequence (whole entry): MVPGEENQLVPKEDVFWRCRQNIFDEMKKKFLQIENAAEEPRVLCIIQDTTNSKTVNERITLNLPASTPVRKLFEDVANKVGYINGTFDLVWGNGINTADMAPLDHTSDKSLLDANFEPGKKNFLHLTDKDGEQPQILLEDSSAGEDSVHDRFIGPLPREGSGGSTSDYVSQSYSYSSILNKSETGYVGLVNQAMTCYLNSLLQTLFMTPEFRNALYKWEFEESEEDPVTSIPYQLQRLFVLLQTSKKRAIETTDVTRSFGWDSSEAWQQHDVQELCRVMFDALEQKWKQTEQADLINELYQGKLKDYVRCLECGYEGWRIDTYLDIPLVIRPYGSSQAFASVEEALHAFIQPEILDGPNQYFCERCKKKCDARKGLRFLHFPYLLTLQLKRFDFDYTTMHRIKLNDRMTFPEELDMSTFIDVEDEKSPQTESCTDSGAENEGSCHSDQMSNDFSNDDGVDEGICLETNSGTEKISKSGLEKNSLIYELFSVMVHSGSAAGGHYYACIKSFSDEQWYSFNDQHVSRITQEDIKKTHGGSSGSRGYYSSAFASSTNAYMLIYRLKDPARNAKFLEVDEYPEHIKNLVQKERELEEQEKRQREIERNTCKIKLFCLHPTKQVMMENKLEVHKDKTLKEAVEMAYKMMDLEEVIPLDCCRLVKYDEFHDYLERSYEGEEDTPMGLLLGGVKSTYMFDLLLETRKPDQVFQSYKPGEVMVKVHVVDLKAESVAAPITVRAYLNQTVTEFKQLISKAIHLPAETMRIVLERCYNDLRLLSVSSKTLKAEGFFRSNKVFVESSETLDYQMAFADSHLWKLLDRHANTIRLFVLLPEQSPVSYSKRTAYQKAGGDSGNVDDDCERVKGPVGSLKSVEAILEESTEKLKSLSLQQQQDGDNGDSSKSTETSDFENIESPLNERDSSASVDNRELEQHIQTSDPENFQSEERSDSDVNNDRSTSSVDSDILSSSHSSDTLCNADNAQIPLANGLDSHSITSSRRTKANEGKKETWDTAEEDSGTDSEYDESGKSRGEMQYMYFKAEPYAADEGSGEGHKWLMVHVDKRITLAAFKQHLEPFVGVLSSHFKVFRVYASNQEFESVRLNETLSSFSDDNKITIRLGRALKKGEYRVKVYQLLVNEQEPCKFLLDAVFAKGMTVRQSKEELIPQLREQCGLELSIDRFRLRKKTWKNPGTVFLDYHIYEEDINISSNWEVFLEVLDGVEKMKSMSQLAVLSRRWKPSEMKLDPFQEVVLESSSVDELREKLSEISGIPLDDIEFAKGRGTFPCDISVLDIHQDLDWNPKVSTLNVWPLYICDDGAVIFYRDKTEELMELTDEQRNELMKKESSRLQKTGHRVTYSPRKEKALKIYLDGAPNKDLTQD
Outline: as §1

USP48 = target: T3, USP48 (UniProt Q86UV5)
T3 sequence (whole entry): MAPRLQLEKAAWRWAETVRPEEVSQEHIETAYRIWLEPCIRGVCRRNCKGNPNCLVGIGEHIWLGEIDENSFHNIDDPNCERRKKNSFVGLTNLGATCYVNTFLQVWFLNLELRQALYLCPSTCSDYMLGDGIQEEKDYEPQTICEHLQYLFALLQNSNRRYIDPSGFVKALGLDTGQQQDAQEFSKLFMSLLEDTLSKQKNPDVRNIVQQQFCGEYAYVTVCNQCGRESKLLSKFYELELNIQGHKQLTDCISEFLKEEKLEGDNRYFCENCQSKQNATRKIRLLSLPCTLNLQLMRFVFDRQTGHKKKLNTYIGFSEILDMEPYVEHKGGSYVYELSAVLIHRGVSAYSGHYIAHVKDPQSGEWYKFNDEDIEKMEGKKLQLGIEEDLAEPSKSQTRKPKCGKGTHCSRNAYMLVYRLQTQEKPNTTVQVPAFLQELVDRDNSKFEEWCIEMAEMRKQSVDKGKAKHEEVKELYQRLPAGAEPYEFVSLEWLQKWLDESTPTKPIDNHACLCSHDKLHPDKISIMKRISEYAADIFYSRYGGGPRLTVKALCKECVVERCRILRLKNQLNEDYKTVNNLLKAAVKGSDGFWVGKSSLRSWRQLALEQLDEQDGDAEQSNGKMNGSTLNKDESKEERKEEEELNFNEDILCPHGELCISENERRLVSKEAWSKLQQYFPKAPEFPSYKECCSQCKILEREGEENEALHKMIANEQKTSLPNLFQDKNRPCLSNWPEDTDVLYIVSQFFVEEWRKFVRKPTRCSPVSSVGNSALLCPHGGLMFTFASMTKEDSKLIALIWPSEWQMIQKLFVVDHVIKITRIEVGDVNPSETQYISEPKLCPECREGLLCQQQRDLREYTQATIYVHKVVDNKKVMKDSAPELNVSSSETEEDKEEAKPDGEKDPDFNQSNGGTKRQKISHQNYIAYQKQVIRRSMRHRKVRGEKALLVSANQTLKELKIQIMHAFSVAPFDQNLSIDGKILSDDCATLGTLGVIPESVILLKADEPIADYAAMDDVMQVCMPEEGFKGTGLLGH
Outline: as §1

USP5 = target: T4, USP5 (UniProt P45974)
T4 sequence (whole entry): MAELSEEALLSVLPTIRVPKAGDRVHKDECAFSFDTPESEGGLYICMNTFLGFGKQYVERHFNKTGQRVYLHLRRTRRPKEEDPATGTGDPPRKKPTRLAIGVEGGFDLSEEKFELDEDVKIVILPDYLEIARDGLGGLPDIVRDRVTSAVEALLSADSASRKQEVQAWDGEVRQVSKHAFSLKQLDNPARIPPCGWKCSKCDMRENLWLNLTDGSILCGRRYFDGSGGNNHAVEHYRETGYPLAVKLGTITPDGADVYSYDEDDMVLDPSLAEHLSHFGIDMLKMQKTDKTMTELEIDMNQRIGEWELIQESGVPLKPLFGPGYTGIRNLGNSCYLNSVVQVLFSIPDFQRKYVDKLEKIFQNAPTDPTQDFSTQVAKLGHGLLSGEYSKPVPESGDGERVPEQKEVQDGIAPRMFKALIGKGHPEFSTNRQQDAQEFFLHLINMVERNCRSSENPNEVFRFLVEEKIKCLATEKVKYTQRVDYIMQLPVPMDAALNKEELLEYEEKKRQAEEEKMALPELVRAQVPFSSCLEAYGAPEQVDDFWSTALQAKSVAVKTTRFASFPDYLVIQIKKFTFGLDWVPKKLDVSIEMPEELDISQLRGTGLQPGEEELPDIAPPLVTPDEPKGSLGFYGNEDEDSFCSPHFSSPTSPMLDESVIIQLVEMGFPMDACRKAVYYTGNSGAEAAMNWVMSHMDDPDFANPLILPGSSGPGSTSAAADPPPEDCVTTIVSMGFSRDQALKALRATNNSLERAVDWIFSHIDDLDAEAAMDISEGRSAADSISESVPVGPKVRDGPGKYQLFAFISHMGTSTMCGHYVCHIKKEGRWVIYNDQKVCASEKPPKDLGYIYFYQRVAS
Outline: as §1

USP54 = USP54 (UniProt Q70EL1)
Outline: as §1

USP7 = USP7 (UniProt Q93009)
Outline: as §1

USP8 = target: T5, USP8 (UniProt P40818)
T5 sequence (whole entry): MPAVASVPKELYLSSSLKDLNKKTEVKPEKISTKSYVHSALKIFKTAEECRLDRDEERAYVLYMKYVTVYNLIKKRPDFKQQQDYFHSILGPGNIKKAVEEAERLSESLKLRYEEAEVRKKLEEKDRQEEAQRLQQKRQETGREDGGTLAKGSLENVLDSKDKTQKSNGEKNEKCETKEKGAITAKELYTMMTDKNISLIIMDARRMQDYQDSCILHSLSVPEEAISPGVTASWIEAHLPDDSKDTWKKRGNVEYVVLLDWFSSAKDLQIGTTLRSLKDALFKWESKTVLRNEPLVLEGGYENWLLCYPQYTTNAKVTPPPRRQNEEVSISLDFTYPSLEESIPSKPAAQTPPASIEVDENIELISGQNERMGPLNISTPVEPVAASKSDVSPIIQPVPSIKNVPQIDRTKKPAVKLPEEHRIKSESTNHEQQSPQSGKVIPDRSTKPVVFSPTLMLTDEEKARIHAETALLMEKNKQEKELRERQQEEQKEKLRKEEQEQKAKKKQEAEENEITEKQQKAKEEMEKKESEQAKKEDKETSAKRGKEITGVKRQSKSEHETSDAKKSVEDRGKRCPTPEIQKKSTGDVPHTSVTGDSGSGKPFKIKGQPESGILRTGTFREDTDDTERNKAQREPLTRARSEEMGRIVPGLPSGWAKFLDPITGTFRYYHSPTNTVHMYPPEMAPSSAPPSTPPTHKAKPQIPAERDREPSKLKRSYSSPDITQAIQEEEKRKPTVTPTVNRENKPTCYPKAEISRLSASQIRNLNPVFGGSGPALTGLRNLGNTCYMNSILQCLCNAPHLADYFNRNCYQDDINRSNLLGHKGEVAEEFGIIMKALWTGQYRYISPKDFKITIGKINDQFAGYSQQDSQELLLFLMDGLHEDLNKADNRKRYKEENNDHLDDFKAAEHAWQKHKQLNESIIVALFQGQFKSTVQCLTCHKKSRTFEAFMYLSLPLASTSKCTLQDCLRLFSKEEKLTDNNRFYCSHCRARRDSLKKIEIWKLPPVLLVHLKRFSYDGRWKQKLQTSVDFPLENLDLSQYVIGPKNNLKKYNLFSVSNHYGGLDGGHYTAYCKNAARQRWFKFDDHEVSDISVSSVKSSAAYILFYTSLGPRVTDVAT
Outline: as §1

USP9X = USP9X (UniProt Q93008)
Outline: as §1

UniProt O00487 = target: UniProt O00487
Outline: as §1

Sequence of USP46 (P62068 whole entry): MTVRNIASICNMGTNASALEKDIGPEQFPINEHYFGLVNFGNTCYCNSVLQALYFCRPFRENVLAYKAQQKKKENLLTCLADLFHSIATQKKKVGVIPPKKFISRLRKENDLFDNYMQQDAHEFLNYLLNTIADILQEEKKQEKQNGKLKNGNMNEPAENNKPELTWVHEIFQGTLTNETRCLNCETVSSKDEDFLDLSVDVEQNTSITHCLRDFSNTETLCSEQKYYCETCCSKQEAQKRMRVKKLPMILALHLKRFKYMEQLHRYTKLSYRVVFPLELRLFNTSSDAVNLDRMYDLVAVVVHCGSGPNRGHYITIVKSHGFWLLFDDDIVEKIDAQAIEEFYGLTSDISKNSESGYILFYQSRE
Sequence of USP7 (Q93009 whole entry, looked up): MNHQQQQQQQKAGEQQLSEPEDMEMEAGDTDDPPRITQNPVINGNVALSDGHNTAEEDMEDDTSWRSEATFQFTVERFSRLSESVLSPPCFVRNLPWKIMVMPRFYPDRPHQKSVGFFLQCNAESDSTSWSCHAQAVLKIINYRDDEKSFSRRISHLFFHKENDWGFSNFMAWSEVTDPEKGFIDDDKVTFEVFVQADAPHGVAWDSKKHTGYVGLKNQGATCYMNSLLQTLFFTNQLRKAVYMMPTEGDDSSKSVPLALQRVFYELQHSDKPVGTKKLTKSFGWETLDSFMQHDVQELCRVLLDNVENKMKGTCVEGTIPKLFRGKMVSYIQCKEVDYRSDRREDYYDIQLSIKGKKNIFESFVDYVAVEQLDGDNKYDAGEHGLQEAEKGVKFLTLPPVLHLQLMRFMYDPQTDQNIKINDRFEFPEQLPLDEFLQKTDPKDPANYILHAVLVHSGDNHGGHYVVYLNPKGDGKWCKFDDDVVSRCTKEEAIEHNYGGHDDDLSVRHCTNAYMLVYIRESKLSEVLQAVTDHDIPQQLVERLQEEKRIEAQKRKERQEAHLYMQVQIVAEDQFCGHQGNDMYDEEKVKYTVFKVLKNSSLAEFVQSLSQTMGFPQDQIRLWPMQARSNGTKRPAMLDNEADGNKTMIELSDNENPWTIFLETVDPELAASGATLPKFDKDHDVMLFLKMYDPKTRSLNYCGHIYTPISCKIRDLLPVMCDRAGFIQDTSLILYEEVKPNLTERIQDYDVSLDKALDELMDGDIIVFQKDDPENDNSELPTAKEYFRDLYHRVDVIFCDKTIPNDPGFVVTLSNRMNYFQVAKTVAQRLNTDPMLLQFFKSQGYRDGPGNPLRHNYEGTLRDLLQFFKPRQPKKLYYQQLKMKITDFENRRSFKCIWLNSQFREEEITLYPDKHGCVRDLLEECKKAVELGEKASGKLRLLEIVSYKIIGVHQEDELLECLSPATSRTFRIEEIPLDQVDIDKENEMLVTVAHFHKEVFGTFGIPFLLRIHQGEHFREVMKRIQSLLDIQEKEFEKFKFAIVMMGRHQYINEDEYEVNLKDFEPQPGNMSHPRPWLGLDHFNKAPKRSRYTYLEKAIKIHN
Sequence of USP9X (Q93008 whole entry): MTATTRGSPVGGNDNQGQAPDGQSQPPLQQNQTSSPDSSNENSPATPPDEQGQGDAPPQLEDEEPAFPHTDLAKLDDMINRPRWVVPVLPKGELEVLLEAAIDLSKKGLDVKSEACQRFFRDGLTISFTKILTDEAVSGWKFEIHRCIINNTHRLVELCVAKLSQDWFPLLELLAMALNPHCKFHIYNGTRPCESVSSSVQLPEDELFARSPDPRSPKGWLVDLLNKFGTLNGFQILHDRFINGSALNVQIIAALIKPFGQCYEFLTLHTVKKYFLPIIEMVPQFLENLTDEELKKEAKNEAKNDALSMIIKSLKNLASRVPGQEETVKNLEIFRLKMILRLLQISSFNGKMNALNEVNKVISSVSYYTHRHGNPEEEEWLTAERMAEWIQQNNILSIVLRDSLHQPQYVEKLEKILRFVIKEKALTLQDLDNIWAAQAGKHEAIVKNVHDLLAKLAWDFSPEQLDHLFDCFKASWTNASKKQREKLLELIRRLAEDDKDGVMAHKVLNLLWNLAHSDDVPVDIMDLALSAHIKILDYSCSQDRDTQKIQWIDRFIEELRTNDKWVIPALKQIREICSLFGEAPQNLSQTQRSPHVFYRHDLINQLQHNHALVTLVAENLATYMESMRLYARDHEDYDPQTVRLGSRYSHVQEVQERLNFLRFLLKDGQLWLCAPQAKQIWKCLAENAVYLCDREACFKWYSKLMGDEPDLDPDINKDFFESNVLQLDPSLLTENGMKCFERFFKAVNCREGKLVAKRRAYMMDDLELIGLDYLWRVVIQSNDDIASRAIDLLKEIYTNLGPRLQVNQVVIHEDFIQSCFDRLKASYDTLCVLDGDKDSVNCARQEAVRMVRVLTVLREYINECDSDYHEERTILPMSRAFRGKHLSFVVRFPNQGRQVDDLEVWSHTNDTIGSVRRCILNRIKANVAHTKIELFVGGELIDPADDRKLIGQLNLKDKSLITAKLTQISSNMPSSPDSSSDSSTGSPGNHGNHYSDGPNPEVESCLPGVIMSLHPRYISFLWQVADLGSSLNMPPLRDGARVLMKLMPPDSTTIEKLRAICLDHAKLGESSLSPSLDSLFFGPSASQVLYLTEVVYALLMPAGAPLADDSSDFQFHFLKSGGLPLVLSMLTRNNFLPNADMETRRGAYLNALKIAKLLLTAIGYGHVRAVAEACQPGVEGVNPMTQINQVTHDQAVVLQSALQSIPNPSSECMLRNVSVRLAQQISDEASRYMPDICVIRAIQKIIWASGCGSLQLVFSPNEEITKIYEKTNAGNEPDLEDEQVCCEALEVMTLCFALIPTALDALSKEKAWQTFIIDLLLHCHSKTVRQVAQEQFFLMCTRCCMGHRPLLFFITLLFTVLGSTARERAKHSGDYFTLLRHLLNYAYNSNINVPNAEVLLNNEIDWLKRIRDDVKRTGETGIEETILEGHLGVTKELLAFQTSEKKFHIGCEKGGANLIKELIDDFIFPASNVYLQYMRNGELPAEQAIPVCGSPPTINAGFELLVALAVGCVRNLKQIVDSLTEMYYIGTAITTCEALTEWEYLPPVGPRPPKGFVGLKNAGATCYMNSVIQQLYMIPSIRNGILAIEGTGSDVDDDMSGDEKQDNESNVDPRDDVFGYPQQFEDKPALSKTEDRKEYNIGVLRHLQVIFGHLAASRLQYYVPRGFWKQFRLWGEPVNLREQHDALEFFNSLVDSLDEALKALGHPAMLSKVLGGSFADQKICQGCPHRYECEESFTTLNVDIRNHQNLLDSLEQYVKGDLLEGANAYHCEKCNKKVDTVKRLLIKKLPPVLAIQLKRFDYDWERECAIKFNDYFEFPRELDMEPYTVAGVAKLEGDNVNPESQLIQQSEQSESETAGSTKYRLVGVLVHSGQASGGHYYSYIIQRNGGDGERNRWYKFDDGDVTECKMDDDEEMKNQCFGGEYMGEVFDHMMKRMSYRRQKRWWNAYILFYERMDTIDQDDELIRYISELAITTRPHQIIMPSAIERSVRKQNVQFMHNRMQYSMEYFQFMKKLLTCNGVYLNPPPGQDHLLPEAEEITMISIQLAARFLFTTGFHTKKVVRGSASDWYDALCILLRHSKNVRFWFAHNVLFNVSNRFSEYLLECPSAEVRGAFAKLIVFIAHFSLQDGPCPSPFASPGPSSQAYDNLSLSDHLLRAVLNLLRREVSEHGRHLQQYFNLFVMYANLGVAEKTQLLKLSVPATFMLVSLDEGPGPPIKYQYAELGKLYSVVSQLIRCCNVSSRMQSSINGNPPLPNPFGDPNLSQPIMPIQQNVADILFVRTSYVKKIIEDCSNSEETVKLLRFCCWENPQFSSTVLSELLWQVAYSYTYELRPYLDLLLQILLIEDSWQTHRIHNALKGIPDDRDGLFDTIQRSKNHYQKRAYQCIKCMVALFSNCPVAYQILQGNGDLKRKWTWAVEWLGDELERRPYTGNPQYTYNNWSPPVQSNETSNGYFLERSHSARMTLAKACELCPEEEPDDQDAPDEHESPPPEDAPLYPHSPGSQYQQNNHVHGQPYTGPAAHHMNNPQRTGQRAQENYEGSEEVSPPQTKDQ
Sequence of UniProt O00487 (O00487 whole entry): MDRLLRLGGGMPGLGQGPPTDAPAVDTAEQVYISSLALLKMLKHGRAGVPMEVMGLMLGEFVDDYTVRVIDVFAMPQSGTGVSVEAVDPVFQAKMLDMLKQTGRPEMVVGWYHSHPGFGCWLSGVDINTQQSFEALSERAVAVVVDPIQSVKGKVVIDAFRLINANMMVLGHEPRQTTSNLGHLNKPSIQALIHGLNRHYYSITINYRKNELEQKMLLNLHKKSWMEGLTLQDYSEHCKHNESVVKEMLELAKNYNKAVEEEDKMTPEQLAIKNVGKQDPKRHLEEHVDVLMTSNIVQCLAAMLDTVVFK

Compound | log2 ratio of Biotin-Ahx-Ub-VS probe labelling (USP42) | log2 ratio of Biotin-Ahx-Ub-VS probe labelling (USP46) | log2 ratio of Biotin-Ahx-Ub-VS probe labelling (USP47) | log2 ratio of Biotin-Ahx-Ub-VS probe labelling (USP48) | log2 ratio of Biotin-Ahx-Ub-VS probe labelling (USP5) | log2 ratio of Biotin-Ahx-Ub-VS probe labelling (USP54) | log2 ratio of Biotin-Ahx-Ub-VS probe labelling (USP7) | log2 ratio of Biotin-Ahx-Ub-VS probe labelling (USP8) | log2 ratio of Biotin-Ahx-Ub-VS probe labelling (USP9X) | log2 ratio of Biotin-Ahx-Ub-VS probe labelling (UniProt O00487)
O=C(CCl)N1CCC(O)(Cc2ccc(F)cc2)C1 (stereo not given) | 0.0317 | -0.0773 | -0.574 | -0.434 | 0.465 | -0.501 | -0.133 | -0.169 | 0.0751 | -0.0616
O=C(CCl)Nc1ccc(Cl)c(F)c1 | -0.0407 | -0.231 | -0.798 | -0.731 | -0.223 | -0.268 | -0.646 | -0.207 | -0.282 | -0.0232
COc1ccc(C2CCCN2C(=O)CCl)c(OC)c1 (stereo not given) | 0.426 | -0.295 | -0.378 | -0.744 | 0.0602 | 0.223 | -1.23 (active) | -0.00675 | -0.271 | -0.0639
